# Results from PubChem BioAssay (NCI).
# The panel holds about 79,000 compounds, 15% with a hit somewhere; the sample as a whole holds those more often. Values without a mark were called inactive. Active and inactive are the calls of the source. Rule as the data show it: active = growth inhibition above about 70%; inactive = the rest.
# How the values were obtained:
# [1] = NCI Yeast Anticancer Drug Screen. Data for the rad52 strain (AID 147);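 also: 0% = growth of vehicle-treated control cultures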; conditions: S. cerevisiae rad52 mutant growth inhibition, hits give high values
# In short: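 Genetically altered yeast (DNA damage repair defect) treated with compound; inhibition calculated relative to vehicle.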
# [2] = NCI Yeast Anticancer Drug Screen. Data for the wt1 strain (AID 149);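 also: 0% = growth of vehicle-treated wt1 cultures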; conditions: S. cerevisiae wt1 strain (SPY 50644) growth inhibition, hits give high values
# In short: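 Each compound is tested on wt1 yeast and the loss of growth versus vehicle gives the inhibition value.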
# [3] = NCI Yeast Anticancer Drug Screen. Data for the rad50EPP+ strain (AID 151);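 also: 0% = growth of vehicle-treated control cultures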; conditions: S. cerevisiae rad50 mutant strain, hits give high values
# In short: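 Strain rad50EPP+; compound exposure; % growth inhibition vs vehicle.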
# [4] = NCI Yeast Anticancer Drug Screen. Data for the mgt1 strain (AID 153); conditions: S. cerevisiae mgt1 mutant growth inhibition, hits give high values
# In short: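 Read-out: yeast growth inhibition vs vehicle control. Strain mgt1, drawn from a panel altered in DNA damage repair or cell cycle control.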
# [5] = NCI Yeast Anticancer Drug Screen. Data for the rad50 strain (AID 155);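 also: 0% = growth of vehicle-only cultures of the same strain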; conditions: S. cerevisiae rad50 strain growth inhibition, hits give high values
# In short: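 Vehicle-treated cultures provide the reference for the growth inhibition reported for compound-exposed, repair-deficient yeast.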
# [6] = NCI Yeast Anticancer Drug Screen. Data for the mec2-1 strain (AID 157); conditions: S. cerevisiae mec2-1 strain, hits give high values
# In short: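 Cells of the genetically defined mec2-1 yeast strain are incubated with test compound. Inhibition of growth is calculated against vehicle-treated controls.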
# [7] = NCI Yeast Anticancer Drug Screen. Data for the rad14 strain (AID 159);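 also: 0% = growth of vehicle-treated control cultures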; conditions: S. cerevisiae rad14 strain growth inhibition, hits give high values
# In short: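 Inhibition of growth is reported for a repair-deficient yeast mutant following compound treatment, calculated relative to cultures that received vehicle.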
# [8] = NCI Yeast Anticancer Drug Screen. Data for the sgs1 mgt1 strain (AID 161);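 also: 0% = growth of cultures given vehicle only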; conditions: S. cerevisiae sgs1 mgt1 strain, hits give high values
# In short: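 Inhibition of yeast growth, normalised to vehicle-treated controls, is reported for a strain bearing genetic alterations in DNA damage repair.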
# [9] = NCI Yeast Anticancer Drug Screen. Data for the CLN2oe strain (AID 163);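 also: 0% = growth of vehicle-only control cultures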; conditions: S. cerevisiae CLN2oe strain, hits give high values
# In short: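 Strain altered in cell-cycle control, incubated with compound; growth compared to solvent-treated controls.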
# [10] = NCI Yeast Anticancer Drug Screen. Data for the cln2 rad14 strain (AID 165);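 also: 0% = growth equal to vehicle treated cultures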; conditions: S. cerevisiae cln2 rad14 strain, hits give high values
# In short: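 The screen exposed genetically defined yeast (cln2 rad14) to test compounds and scored growth inhibition relative to vehicle-treated controls.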
# [11] = NCI Yeast Anticancer Drug Screen. Data for the bub3 strain (AID 167); conditions: S. cerevisiae bub3 mutant strain, hits give high values
# In short: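 Mutant yeast screening strain plus compound; vehicle-treated cultures serve as the 0% inhibition reference.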
# [12] = NCI Yeast Anticancer Drug Screen. Data for the wt2 strain (AID 169); conditions: S. cerevisiae wt2 strain growth inhibition, hits give high values
# In short: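 Steps: yeast strain treated with compound; growth recorded; inhibition calculated relative to cultures given vehicle alone.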
# [13] = NCI Yeast Anticancer Drug Screen. Data for the mlh1 strain (AID 171);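 also: 0% = growth of vehicle-treated control cultures of the same strain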; conditions: S. cerevisiae mlh1 strain growth inhibition, hits give high values
# In short: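 Yeast screen: mutant strain plus compound, growth scored against vehicle control wells.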
# [14] = NCI Yeast Anticancer Drug Screen. Data for the sgs1 strain (AID 173);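 also: 0% = growth of vehicle-only control cultures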; conditions: S. cerevisiae sgs1 mutant, hits give high values
# In short: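 Inhibition of yeast growth served as the measure. The mutant strain was treated with each compound, and growth was normalised to cultures receiving vehicle alone.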
# [15] = NCI Yeast Anticancer Drug Screen. Data for the mlh1 rad18 strain (AID 175); conditions: S. cerevisiae mlh1 rad18 strain growth inhibition, hits give high values
# In short: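 Compound-treated yeast growth, normalised to vehicle controls. Strain bears defined DNA repair mutations.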
# [16] = NCI Yeast Anticancer Drug Screen. Data for the rad18 strain (AID 177); conditions: S. cerevisiae rad18 mutant growth inhibition, hits give high values
# In short: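 Inhibition values reflect reduced yeast growth compared with vehicle-treated controls, using a strain engineered with a DNA damage repair defect.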
# [17] = at 5.0 µM (retest, dose inferred, filed as 0.5)
# [18] = at 50.0 µM (retest, dose inferred, filed as 5.0)
structure (smiles),measurement,setting,value
CCCCCCCCCCCCCCC(C(=O)[O-])[n+]1ccccc1 (stereo not drawn),growth inhibition,[1]; at 1.2 µM,2%
same,growth inhibition,[1]; at 3.7 µM,2%
same,growth inhibition,[1]; at 11.0 µM,2%
same,growth inhibition,[1]; at 33.0 µM,-1%
same,growth inhibition,[1]; at 100.0 µM,91% (active)
same,growth inhibition,[2]; at 1.2 µM,-1%
same,growth inhibition,[2]; at 3.7 µM,-3%
same,growth inhibition,[2]; at 11.0 µM,-4%
same,growth inhibition,[2]; at 33.0 µM,-6%
same,growth inhibition,[2]; at 100.0 µM,6%
same,growth inhibition,[3]; at 1.2 µM,0%
same,growth inhibition,[3]; at 3.7 µM,4%
same,growth inhibition,[3]; at 11.0 µM,4%
same,growth inhibition,[3]; at 33.0 µM,3%
same,growth inhibition,[3]; at 100.0 µM,39%
same,growth inhibition,[4]; at 1.2 µM,2%
same,growth inhibition,[4]; at 3.7 µM,-4%
same,growth inhibition,[4]; at 11.0 µM,2%
same,growth inhibition,[4]; at 33.0 µM,-2%
same,growth inhibition,[4]; at 100.0 µM,95% (active)
same,growth inhibition,[5]; at 1.2 µM,3%
same,growth inhibition,[5]; at 3.7 µM,9%
same,growth inhibition,[5]; [17],9%
same,growth inhibition,[5]; at 11.0 µM,3%
same,growth inhibition,[5]; at 33.0 µM,4%
same,growth inhibition,[5]; [18],20%
same,growth inhibition,[5]; at 50.0 µM,98.5% (active)
same,growth inhibition,[5]; at 100.0 µM,97% (active)
same,growth inhibition,[6]; at 1.2 µM,3%
same,growth inhibition,[6]; at 3.7 µM,1%
same,growth inhibition,[6]; [17],-2%
same,growth inhibition,[6]; at 11.0 µM,-7%
same,growth inhibition,[6]; at 33.0 µM,-2%
same,growth inhibition,[6]; [18],97% (active)
same,growth inhibition,[6]; at 50.0 µM,99% (active)
same,growth inhibition,[6]; at 100.0 µM,95% (active)
same,growth inhibition,[7]; at 1.2 µM,-2%
same,growth inhibition,[7]; at 3.7 µM,13%
same,growth inhibition,[7]; at 11.0 µM,0%
same,growth inhibition,[7]; at 33.0 µM,2%
same,growth inhibition,[7]; at 100.0 µM,90% (active)
same,growth inhibition,[8]; [17],12%
same,growth inhibition,[8]; [18],45%
same,growth inhibition,[8]; at 50.0 µM,98.8% (active)
same,growth inhibition,[9]; at 1.2 µM,3%
same,growth inhibition,[9]; at 3.7 µM,3%
same,growth inhibition,[9]; at 11.0 µM,3%
same,growth inhibition,[9]; at 33.0 µM,-2%
same,growth inhibition,[9]; at 100.0 µM,26%
same,growth inhibition,[10]; [17],8%
same,growth inhibition,[10]; [18],26%
same,growth inhibition,[10]; at 50.0 µM,95.8% (active)
same,growth inhibition,[11]; at 1.2 µM,2%
same,growth inhibition,[11]; at 3.7 µM,-27%
same,growth inhibition,[11]; [17],5%
same,growth inhibition,[11]; at 11.0 µM,0%
same,growth inhibition,[11]; at 33.0 µM,-8%
same,growth inhibition,[11]; [18],91% (active)
same,growth inhibition,[11]; at 50.0 µM,97.3% (active)
same,growth inhibition,[11]; at 100.0 µM,85% (active)
same,growth inhibition,[12]; at 1.2 µM,0%
same,growth inhibition,[12]; at 3.7 µM,0%
same,growth inhibition,[12]; at 11.0 µM,-1%
same,growth inhibition,[12]; at 33.0 µM,7%
same,growth inhibition,[12]; at 100.0 µM,83% (active)
same,growth inhibition,[13]; at 1.2 µM,0%
same,growth inhibition,[13]; at 3.7 µM,-3%
same,growth inhibition,[13]; at 11.0 µM,-12%
same,growth inhibition,[13]; at 33.0 µM,-18%
same,growth inhibition,[13]; at 100.0 µM,99% (active)
same,growth inhibition,[14]; at 1.2 µM,0%
same,growth inhibition,[14]; at 3.7 µM,-3%
same,growth inhibition,[14]; at 11.0 µM,-2%
same,growth inhibition,[14]; at 33.0 µM,13%
same,growth inhibition,[14]; at 100.0 µM,95% (active)
same,growth inhibition,[15]; [17],-15%
same,growth inhibition,[15]; [18],51%
same,growth inhibition,[15]; at 50.0 µM,98% (active)
same,growth inhibition,[16]; at 1.2 µM,3%
same,growth inhibition,[16]; at 3.7 µM,8%
same,growth inhibition,[16]; at 11.0 µM,24%
same,growth inhibition,[16]; at 33.0 µM,81% (active)
same,growth inhibition,[16]; at 100.0 µM,97% (active)
